# Measurements as given in PubChem BioAssay (NCI).
# Compounds without any hit were thinned out: in the full panel of roughly 79,000, 15% have a hit. A number with no mark means an inactive call. The source made the active and inactive calls. Rule as the data show it: active = growth inhibition above about 70%; inactive = the rest.
# Experiments:
# [1] = NCI Yeast Anticancer Drug Screen. Data for the wt1 strain (AID 149);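 also: 0% = growth of vehicle-treated wt1 cultures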; details: S. cerevisiae wt1 strain (SPY 50644) growth inhibition, stronger effect = higher value
# Method in brief: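 Compounds are added to wt1 yeast cultures. Growth is then measured. Inhibition is expressed relative to vehicle-treated controls.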
# [2] = NCI Yeast Anticancer Drug Screen. Data for the rad50EPP+ strain (AID 151);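 also: 0% = growth of vehicle-treated control cultures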; details: S. cerevisiae rad50 mutant strain, stronger effect = higher value
# Method in brief: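 Genetically defined yeast (rad50EPP+, DNA damage repair alteration) is grown with compound, and inhibition of growth is expressed relative to vehicle-treated controls.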
# [3] = NCI Yeast Anticancer Drug Screen. Data for the rad50 strain (AID 155);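 also: 0% = growth of vehicle-only cultures of the same strain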; details: S. cerevisiae rad50 strain growth inhibition, stronger effect = higher value
# Method in brief: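 Inhibition values express reduced yeast growth in compound-treated cultures relative to vehicle-treated controls.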
# [4] = NCI Yeast Anticancer Drug Screen. Data for the mec2-1 strain (AID 157); details: S. cerevisiae mec2-1 strain, stronger effect = higher value
# Method in brief: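 Each compound was tested on mec2-1 yeast, a strain altered in DNA damage repair or cell cycle control. Growth inhibition is reported relative to vehicle.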
# [5] = NCI Yeast Anticancer Drug Screen. Data for the rad14 strain (AID 159);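 also: 0% = growth of vehicle-treated control cultures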; details: S. cerevisiae rad14 strain growth inhibition, stronger effect = higher value
# Method in brief: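 A mutant yeast strain defective in DNA damage repair is treated with compound; inhibition of its growth is scored against untreated, vehicle-exposed cultures.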
# [6] = NCI Yeast Anticancer Drug Screen. Data for the sgs1 mgt1 strain (AID 161);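 also: 0% = growth of cultures given vehicle only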; details: S. cerevisiae sgs1 mgt1 strain, stronger effect = higher value
# Method in brief: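 Mutant yeast exposed to compound; growth scored against vehicle-only wells.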
# [7] = NCI Yeast Anticancer Drug Screen. Data for the CLN2oe strain (AID 163);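 also: 0% = growth of vehicle-only control cultures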; details: S. cerevisiae CLN2oe strain, stronger effect = higher value
# Method in brief: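 First, the altered yeast strain was treated with each compound; second, its growth was measured; finally, inhibition was derived by comparison with vehicle controls.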
# [8] = NCI Yeast Anticancer Drug Screen. Data for the bub3 strain (AID 167); details: S. cerevisiae bub3 mutant strain, stronger effect = higher value
# Method in brief: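 Steps: expose the mutant yeast strain to compound; grow alongside vehicle-treated cultures; measure growth; express inhibition against the vehicle cultures.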
# [9] = NCI Yeast Anticancer Drug Screen. Data for the wt2 strain (AID 169);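 also: 0% = growth of vehicle-treated yeast cultures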; details: S. cerevisiae wt2 strain growth inhibition, stronger effect = higher value
# Method in brief: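 The panel's yeast strains carry defined changes in DNA repair or cell cycle genes. Each strain is grown with compound, and growth loss is scored relative to vehicle.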
# [10] = NCI Yeast Anticancer Drug Screen. Data for the mlh1 strain (AID 171);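 also: 0% = growth of vehicle-treated control cultures of the same strain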; details: S. cerevisiae mlh1 strain growth inhibition, stronger effect = higher value
# Method in brief: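 Inhibition values reflect reduced yeast growth in the presence of compound, referenced to vehicle controls, using a strain chosen for its alteration in DNA repair or cell cycle control.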
# [11] = NCI Yeast Anticancer Drug Screen. Data for the sgs1 strain (AID 173);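 also: 0% = growth of vehicle-only control cultures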; details: S. cerevisiae sgs1 mutant, stronger effect = higher value
# Method in brief: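 Vehicle-treated cultures served as reference for growth inhibition of a yeast strain altered in DNA damage repair or cell cycle control after compound exposure.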
# [12] = NCI Yeast Anticancer Drug Screen. Data for the mlh1 rad18 strain (AID 175); details: S. cerevisiae mlh1 rad18 strain growth inhibition, stronger effect = higher value
# Method in brief: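 Inhibition values reflect reduced growth of mutant yeast versus vehicle-treated controls following compound exposure; the mutations affect DNA damage repair.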
# [13] = NCI Yeast Anticancer Drug Screen. Data for the rad18 strain (AID 177); details: S. cerevisiae rad18 mutant growth inhibition, stronger effect = higher value
# Method in brief: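 Steps: expose repair-mutant yeast to compound; measure growth; express as inhibition relative to vehicle control.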
# [14] = NCI Yeast Anticancer Drug Screen. Data for the mgt1 strain (AID 153); details: S. cerevisiae mgt1 mutant growth inhibition, stronger effect = higher value
# Method in brief: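 In the mgt1 strain, test compounds were added and growth inhibition was determined relative to vehicle-treated controls.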
# [15] = NCI Yeast Anticancer Drug Screen. Data for the cln2 rad14 strain (AID 165);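 also: 0% = growth equal to vehicle treated cultures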; details: S. cerevisiae cln2 rad14 strain, stronger effect = higher value
# Method in brief: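 Test compounds were added to cln2 rad14 yeast cultures; inhibition of growth was then determined by comparison with vehicle treatment.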
# [16] = at 5.0 µM (retest, dose inferred, filed as 0.5)
# [17] = at 50.0 µM (retest, dose inferred, filed as 5.0)
structure (smiles),measurement,setting,value
NP1(Oc2ccc(F)cc2)=NP(N)(Oc2ccc(F)cc2)=NP(Oc2ccc(F)cc2)(Oc2ccc(F)cc2)=N1 (stereo not given),growth inhibition,[1]; at 1.2 µM,-2%
same,growth inhibition,[1]; at 3.7 µM,0%
same,growth inhibition,[1]; at 11.0 µM,20%
same,growth inhibition,[1]; at 33.0 µM,41%
same,growth inhibition,[1]; at 100.0 µM,48%
same,growth inhibition,[2]; at 1.2 µM,-6%
same,growth inhibition,[2]; at 3.7 µM,-2%
same,growth inhibition,[2]; at 11.0 µM,2%
same,growth inhibition,[2]; at 33.0 µM,4%
same,growth inhibition,[2]; at 100.0 µM,1%
same,growth inhibition,[3]; at 1.2 µM,4%
same,growth inhibition,[3]; at 3.7 µM,5%
same,growth inhibition,[3]; [16],21%
same,growth inhibition,[3]; at 11.0 µM,95% (active)
same,growth inhibition,[3]; at 33.0 µM,96% (active)
same,growth inhibition,[3]; [17],64%
same,growth inhibition,[3]; at 50.0 µM,94.8% (active)
same,growth inhibition,[3]; at 100.0 µM,96% (active)
same,growth inhibition,[4]; at 1.2 µM,1%
same,growth inhibition,[4]; at 3.7 µM,3%
same,growth inhibition,[4]; [16],12%
same,growth inhibition,[4]; at 11.0 µM,26%
same,growth inhibition,[4]; at 33.0 µM,28%
same,growth inhibition,[4]; [17],19%
same,growth inhibition,[4]; at 50.0 µM,84.7% (active)
same,growth inhibition,[4]; at 100.0 µM,94% (active)
same,growth inhibition,[5]; at 1.2 µM,-2%
same,growth inhibition,[5]; at 3.7 µM,1%
same,growth inhibition,[5]; at 11.0 µM,6%
same,growth inhibition,[5]; at 33.0 µM,15%
same,growth inhibition,[5]; at 100.0 µM,88% (active)
same,growth inhibition,[6]; [16],1%
same,growth inhibition,[6]; [17],28%
same,growth inhibition,[6]; at 50.0 µM,97.9% (active)
same,growth inhibition,[7]; at 1.2 µM,0%
same,growth inhibition,[7]; at 3.7 µM,-3%
same,growth inhibition,[7]; at 11.0 µM,17%
same,growth inhibition,[7]; at 33.0 µM,53%
same,growth inhibition,[7]; at 100.0 µM,94% (active)
same,growth inhibition,[8]; at 1.2 µM,1%
same,growth inhibition,[8]; at 3.7 µM,-1%
same,growth inhibition,[8]; [16],8%
same,growth inhibition,[8]; at 11.0 µM,53%
same,growth inhibition,[8]; at 33.0 µM,23%
same,growth inhibition,[8]; [17],35%
same,growth inhibition,[8]; at 50.0 µM,87.5% (active)
same,growth inhibition,[8]; at 100.0 µM,96% (active)
same,growth inhibition,[9]; at 1.2 µM,0%
same,growth inhibition,[9]; at 3.7 µM,7%
same,growth inhibition,[9]; at 11.0 µM,-1%
same,growth inhibition,[9]; at 33.0 µM,22%
same,growth inhibition,[9]; at 100.0 µM,50%
same,growth inhibition,[10]; at 1.2 µM,0%
same,growth inhibition,[10]; at 3.7 µM,-2%
same,growth inhibition,[10]; at 11.0 µM,1%
same,growth inhibition,[10]; at 33.0 µM,15%
same,growth inhibition,[10]; at 100.0 µM,84% (active)
same,growth inhibition,[11]; at 1.2 µM,-3%
same,growth inhibition,[11]; at 3.7 µM,0%
same,growth inhibition,[11]; at 11.0 µM,12%
same,growth inhibition,[11]; at 33.0 µM,51%
same,growth inhibition,[11]; at 100.0 µM,95% (active)
same,growth inhibition,[12]; [16],17%
same,growth inhibition,[12]; [17],86% (active)
same,growth inhibition,[12]; at 50.0 µM,88.2% (active)
same,growth inhibition,[13]; at 1.2 µM,-1%
same,growth inhibition,[13]; at 3.7 µM,14%
same,growth inhibition,[13]; at 11.0 µM,63%
same,growth inhibition,[13]; at 33.0 µM,83% (active)
same,growth inhibition,[13]; at 100.0 µM,97% (active)
NNC(=S)Nc1cccc2ccccc12,growth inhibition,[2]; at 1.2 µM,-48%
same,growth inhibition,[2]; at 3.7 µM,-52%
same,growth inhibition,[2]; at 11.0 µM,-54%
same,growth inhibition,[2]; at 33.0 µM,-45%
same,growth inhibition,[2]; at 100.0 µM,4%
same,growth inhibition,[14]; at 1.2 µM,-16%
same,growth inhibition,[14]; at 3.7 µM,-45%
same,growth inhibition,[14]; at 11.0 µM,-23%
same,growth inhibition,[14]; at 33.0 µM,-7%
same,growth inhibition,[14]; at 100.0 µM,60%
same,growth inhibition,[3]; at 1.2 µM,-31%
same,growth inhibition,[3]; at 3.7 µM,-26%
same,growth inhibition,[3]; [16],45%
same,growth inhibition,[3]; at 11.0 µM,-31%
same,growth inhibition,[3]; at 33.0 µM,-6%
same,growth inhibition,[3]; [17],35%
same,growth inhibition,[3]; at 50.0 µM,23.6%
same,growth inhibition,[3]; at 100.0 µM,43%
same,growth inhibition,[4]; at 1.2 µM,-16%
same,growth inhibition,[4]; at 3.7 µM,-41%
same,growth inhibition,[4]; [16],60%
same,growth inhibition,[4]; at 11.0 µM,-20%
same,growth inhibition,[4]; at 33.0 µM,-9%
same,growth inhibition,[4]; [17],78% (active)
same,growth inhibition,[4]; at 50.0 µM,23.8%
same,growth inhibition,[4]; at 100.0 µM,12%
same,growth inhibition,[5]; at 1.2 µM,-14%
same,growth inhibition,[5]; at 3.7 µM,-33%
same,growth inhibition,[5]; at 11.0 µM,-50%
same,growth inhibition,[5]; at 33.0 µM,-32%
same,growth inhibition,[5]; at 100.0 µM,28%
same,growth inhibition,[6]; [16],-11%
same,growth inhibition,[6]; [17],54%
same,growth inhibition,[7]; at 1.2 µM,5%
same,growth inhibition,[7]; at 3.7 µM,-3%
same,growth inhibition,[7]; at 11.0 µM,2%
same,growth inhibition,[7]; at 33.0 µM,3%
same,growth inhibition,[7]; at 100.0 µM,27%
same,growth inhibition,[15]; [16],31%
same,growth inhibition,[15]; [17],67%
same,growth inhibition,[8]; at 1.2 µM,-6%
same,growth inhibition,[8]; at 3.7 µM,-9%
same,growth inhibition,[8]; [16],36%
same,growth inhibition,[8]; at 11.0 µM,-15%
same,growth inhibition,[8]; at 33.0 µM,13%
same,growth inhibition,[8]; [17],59%
same,growth inhibition,[8]; at 100.0 µM,55%
same,growth inhibition,[9]; at 1.2 µM,-40%
same,growth inhibition,[9]; at 3.7 µM,-36%
same,growth inhibition,[9]; at 11.0 µM,-33%
same,growth inhibition,[9]; at 33.0 µM,-16%
same,growth inhibition,[9]; at 100.0 µM,17%
same,growth inhibition,[11]; at 1.2 µM,-14%
same,growth inhibition,[11]; at 3.7 µM,-33%
same,growth inhibition,[11]; at 11.0 µM,-19%
same,growth inhibition,[11]; at 33.0 µM,-8%
same,growth inhibition,[11]; at 100.0 µM,37%
same,growth inhibition,[12]; [16],40%
same,growth inhibition,[12]; [17],62%
same,growth inhibition,[12]; at 50.0 µM,49.2%
same,growth inhibition,[13]; at 1.2 µM,-32%
same,growth inhibition,[13]; at 3.7 µM,-39%
same,growth inhibition,[13]; at 11.0 µM,-21%
same,growth inhibition,[13]; at 33.0 µM,2%
same,growth inhibition,[13]; at 100.0 µM,18%
